Data reported in PubChem BioAssay AID1508600 (Functional Genomics Laboratory (NCATS/FGL), 2020).
The whole screen tested about 53,000 sequences, of which about 3,700 (7%) were called active.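 The calls were made as follows: active = gene knockdowns whose robust z-score for IL-1 alpha signal is at least 2 or at most -2, so actives lie on both sides; inactive = the rest.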 The sample as a whole holds a higher share of actives than the screen did.

assay: Components of the Cytosolic LPS Sensing Pathway: Gene Identification via Genome-wide siRNA Screen; conditions: RAW264.7 macrophages, IL-1a HTRF, actives lie on both sides, screened at 100 nM (by protocol), cells primed 5 h with Pam3CSK4 first;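 also: robust z of the log signal after scaling to non-targeting control siRNA wells of the plate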
In short: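 Cells (RAW264.7, 1×10^4 per well) were transfected with siRNA at 100 nM and cultured 48h at 37 degrees C. Pam3CSK4 was added for 5 hours; LipidA transfection followed for 24 hour. IL-1a was then measured by HTRF.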

Sequence	z-score
GGCUGUCUUCUGAUCAAUUTT against Adamts3	2.42 (active)
GCCUUGACCUGAUUUCUACTT against Tas2r131	-0.525 (inactive)
UGUAUCUUUCUGUAGUUCUTT against Taar7e	0.195 (inactive)
CCUAUUCAUCAUAACUCAUTT against Tdo2	0.129 (inactive)
GAGACUAAUAUAGUGAAUGTT against Foxj1	-0.314 (inactive)
CCCUCCAGUAAAUUUUAAGTT against Sox6	1.7 (inactive)
GGCUCAGCUCAUGAACGACTT against Acvr2b	-0.00307 (inactive)
GCAACACAAACACUGGCUATT against D930020B18Rik	-1.57 (inactive)
GGCUCUGAAAAUUGAACACTT against Cep83	0.0736 (inactive)
GGUCCAGAGGAUGAACAGATT against Crcp	0.551 (inactive)
GGAGAAGAAAAAGAUUAUCTT against Atp6v1d	1.07 (inactive)
GGUAAACUCAAGUUUUCAGTT against Inpp5j	2.36 (active)
GGAAACGAUGACAUUUCAATT against Pnrc2	0.0147 (inactive)
CGACAAAAGCCACCUUUCGTT against Tm4sf4	-2.62 (active)
CGGUGACGACGGAAUUCUATT against Cpne4	-1.42 (inactive)
AUUGUAGCAGUGAAUUGGATT against Pdia6	-0.121 (inactive)
GGAGUCCUUUCGUUCUAUCTT against Rab2a	-0.319 (inactive)
GCACACCCAAUGCUCUAAGTT against Nprl3	1.25 (inactive)
GGACUUGAGUCAGCUCAUCTT against Fastk	-1.38 (inactive)
GGUCUCUAGUGGAAAAGCATT against A430093F15Rik	-3.05 (active)
GCACGGCGAAAAAAUCUUCTT against Katnal2	-0.167 (inactive)
CGAGAUGUGUGUUAAAGGATT against Utp23	0.934 (inactive)

Sequence	z-score
GGGUGUCAUAUAUAUUGCUTT against Gpr83	0.889 (inactive)
GGUUCUUGCUGAGAGCAUGTT against Rft1	0.943 (inactive)
GGAAAUCAAAGAGAAAGUUTT against Rassf3	-0.748 (inactive)
GUUCCGACUGAACUUGUAUTT against Psmb3	-2.55 (active)
GCCACGCAAUAAAGCAUCUTT against Sars	-0.284 (inactive)
CCAUUUCAGGCAUGAAGAATT against Tsga10	-1.13 (inactive)
CCAAGUAGAUAGGAAUUAUTT against Eps8	2 (inactive)
GGGAAUUAUGGGCUUACCGTT against 4931414P19Rik	-0.414 (inactive)
GGAAUUCAUUGCUAUUAUGTT against Cetn3	2.12 (active)
GGUGAACGAUGUCAAUAAGTT against Pdxk	-0.318 (inactive)
GGAAAUGACGAGAAGAAAGTT against Mapt	-0.0597 (inactive)
CGAAAGGUCAAAUUAACAGTT against Serpinb5	1.23 (inactive)
GGAGCCCUGUGUCUUGAGUTT against Ccl19	-0.39 (inactive)
CCCAAGAAUUGGAUUCCAGTT against Lta	-0.528 (inactive)
GGGUUUCCACAGACAAUGUTT against V1rg10	-0.837 (inactive)
GGGCAUUGGCAAGAAAAAGTT against Ahdc1	-0.543 (inactive)
GUGAAGAAAGUCAUCAAGATT against Olfr1506	-0.182 (inactive)
GCGAGUCUCACAUCAGUGATT against Tshz3	2.68 (active)
GGUUCAGAAUCAAUACGAGTT against Krt2	-0.909 (inactive)
CCACUAAGUCCCAUGCUAGTT against Glycam1	0.188 (inactive)
GGAACUCUGUGGGUGAGAATT against Dock8	-1.46 (inactive)
GGGCUGUAUUUCUUUACCCTT against Mrgprb2	0.508 (inactive)

Sequence	z-score
GGCUAUACCUUGGUAGAUATT against Parvg	-1.19 (inactive)
GGUUCUCUGCCAGUUCUGUTT against Mid1	3.32 (active)
GGAUGCAUUUCUGAGCCACTT against Tacc2	-1.62 (inactive)
GCACUUCCCUCCCUAUGCATT against Cep20	-2.11 (active)
GGAGUGUAUGCAGAAGUUUTT against Dnajc24	1.49 (inactive)
GGUUGGGCUGCCAAGUUUGTT against Fdx1	1.96 (inactive)
GGUACUCGAAUCUGACCUCTT against Nqo1	2.04 (active)
GAAACUUUGAGUCCUCCAGTT against Dop1b	3.22 (active)
GGCAAGGAAUCAAUGUCUCTT against Fscn2	-0.229 (inactive)
GCCCAAGCAGUUCAUUCAUTT against Epc2	0.665 (inactive)
CCAUGAGUAUCAAGUCAAUTT against Septin9	1.14 (inactive)
GGAGAGACCAGAAUGGUAUTT against Fbxw21	-1.12 (inactive)
GGAAAAGAAACCAGUUUCUTT against C230012O17Rik	-2.07 (active)
CGCAGAAAGAGCAUCAGAUTT against Atg9a	-2.42 (active)
CGAGAGCAUUAAUUACUUCTT against Sulf1	0.621 (inactive)
GGCUUUUGGAGAAAAAGGATT against Nus1	1.92 (inactive)
GGUGAUGCAGCAGAUCAUUTT against Nfyc	0.0427 (inactive)
GGGCAAAUUAGAGACCAAGTT against Nwd2	0.692 (inactive)
GGUCAAUGAACAGCACCGGTT against Igfbp2	0.723 (inactive)
GGAUUUUGUUGACAAUGAUTT against Ncaph	-0.0936 (inactive)
GGAAGUACAGAAUUUUGAATT against Sft2d2	1.46 (inactive)
GCACAUGGGAGACUAUGAATT against Necab2	-1.14 (inactive)

Sequence	z-score
GAAGUCGGUGGACAAGAACTT against Cebpa	0.662 (inactive)
CGACAAGAAAACAUACUAGTT against Gins4	2.28 (active)
GGAUUCCAAAUGCUUACAATT against Lysmd3	0.757 (inactive)
GGUCAAAGUGAUUGUGUGUTT against Cdh16	0.555 (inactive)
GUCCUCCAUGAAGAAGCUCTT against Prm3	-0.953 (inactive)
GGUUUGCAUAUCUCACCCUTT against Sirt6	-2.38 (active)
GGGAAGAAAUCCAAGAAGATT against Cnpy3	-0.836 (inactive)
GGAUUUGUCAAUGCAAUAATT against Olfr1012	-2.68 (active)
CCAUUUCCCAUUUCUGAAGTT against 1700001P01Rik	-2.22 (active)
CCUUGAGUGAAAGAAUUGATT against Tmprss11d	-0.609 (inactive)
CCCACUUUCUUUGAUAACUTT against Bcl2l11	0.585 (inactive)
GGCUCUUCCAACAGUUCUUTT against Grk1	2.07 (active)
GGGAGUCCUGAAGGACUACTT against Lgmn	-0.0947 (inactive)
GGUGUGUUCCCAACUGGUGTT against Olfr1124	2.04 (active)
GGUUCAAUUCAAGUCUUUATT against Olfr195	0.339 (inactive)
CCUUGGACUUGAGUUCCAATT against Ssu2	1.58 (inactive)
GCGCCUUAACCAAGAAGUUTT against Cox18	2.84 (active)
GGCUUCAAGCUAUUCAUGATT against Dgkb	0.126 (inactive)
GGGCAGGGACAUUAGUCAUTT against Zfp106	2.88 (active)
CGGCCUAACAGCCAGACUUTT against 1700013G24Rik	0.9 (inactive)
GGAAAAUGGAAUCUUCGGUTT against Pus10	-1.4 (inactive)
CCCUAUAAAGAGAAAUUGGTT against Zfp663	-0.166 (inactive)

Sequence	z-score
GGCCACCAAGAAAUUCAAATT against Cd22	4.16 (active)
GGGACUAUGACAAAACAGCTT against Atad2	0.0122 (inactive)
GGUCUGUGCAAGCAAAUCGTT against Cacng2	-0.153 (inactive)
GGAUAAAGCAUCAGACAAATT against Hmgn1	-0.202 (inactive)
CCCAGAGCCAGGUUCAAACTT against AY702103	0.78 (inactive)
GGUUGAUGACAACAAGAAATT against Rps12	-0.368 (inactive)
CCCUCUUAGGAGCUAGUGATT against Atp2b4	-1.85 (inactive)
GCUAGACCCAUAAUAAAACTT against Synpo2l	-0.851 (inactive)
CCUGUUAAACAGGACUAGUTT against Tmem263	-1.51 (inactive)
GCAUUUGGGCAACGAGAUGTT against Nr5a1	-1.3 (inactive)
GGUCAAUGGAGUAGAUUUATT against Pard3	2.24 (active)
CGCUUCAUGACUUCUGAAUTT against Ppp1r32	0.0722 (inactive)
GCUCGUUCGCCUAGAAUUGTT against Mycbp	0.529 (inactive)
GCAACAGGUUAGAAUAGACTT against Scd3	-1.36 (inactive)
GGUAUUGGAAAGUAGAAACTT against Igflr1	0.515 (inactive)
GCACGAGGAUGUGAUAUUCTT against Txndc2	-0.65 (inactive)
GCUCUUUGGUCGAGAACCATT against Mup5	-2.42 (active)
GGAGCUGAAGAUCAAGGAGTT against Pkn3	-0.849 (inactive)
GGUUUCGUCUUGAUAUCUATT against Trpc1	-0.417 (inactive)
GGUUCAGCUGGUCCUAUCUTT against Olfr1099	-2.07 (active)
